Laboratory results reported in PubChem BioAssay (NCATS).
Activity calls are given as the source filed them. Calls follow the shape of the dose curve; as a rule, active = well fitted curve in the direction sought with a large enough effect; inactive = no such curve, though single readings can be large or run the other way.

Experiment: qHTS for small molecule inhibitors of Yes1 kinase: Counter Assay (AID 686950);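 also: no kinase present so only ADP-Glo detection of a fixed ADP amount is tested; luminescence from ADP-Glo reporting ADP in a fixed ATP and ADP mixture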
Conditions: series mostly up to 76.9 µM
Outline: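 Measuring interference with ADP-Glo, the assay ran 60 min at room temperature on an ATP/ADP mix lacking enzyme. Values were normalized to ATP-plus-ADP (maximum) and ATP-only (minimum) DMSO controls.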

Q: Which outcome does the source give for `COc1cccc(Nc2nccc(-c3cnn4ncccc34)n2)c1` here?
A: inactive

Q: With `CN(C)C(=O)OC1CNC(C#Cc2cc3ncnc(Nc4ccc(OCc5cccc(F)c5)c(Cl)c4)c3s2)C1` (stereo unspecified) as the compound, how does the outcome read?
A: inactive

Q: With `N#Cc1c(NC(=O)c2ccccc2F)sc2c1CCCC2` as the compound, how does the outcome read?
A: inactive

Q: For `CC(Oc1cc(-n2cnc3ccc(OC4CCN(C)CC4)cc32)sc1C(N)=O)c1ccccc1Cl` (stereo unspecified), which outcome is on record?
A: inactive

Q: With `Fc1cccc(COc2ccc(Nc3ncncc3C#Cc3ccccc3)cc2Cl)c1` as the compound, how does the outcome read?
A: inactive

Q: Which outcome does the source give for `O=C(OC1CNC(C#Cc2cc3ncnc(Nc4ccc(OCc5cccc(F)c5)c(Cl)c4)c3s2)C1)N1CCOCC1` (stereo unspecified) here?
A: inactive

Q: For `COc1ccc2c(-c3ccnc(Nc4cccc(OC(F)(F)F)c4)n3)cnn2n1`, which outcome is on record?
A: inactive

Q: Which outcome does the source give for `COc1cccc(-c2c[nH]c3c(NN=Cc4ccncc4)ncnc23)c1` here?
A: inactive

Q: Which outcome does the source give for `COc1ccc(-c2cc(-c3cn[nH]c3-c3ccccn3)ccn2)cc1` here?
A: inactive

Q: Which outcome does the source give for `CS(=O)(=O)CCN(CC#N)Cc1ccc(-c2ccc3ncnc(Nc4ccc(OCc5cccc(F)c5)c(Cl)c4)c3c2)o1` here?
A: inactive

Q: Which outcome does the source give for `O=C1NC(=O)C(c2ccc(Cl)cc2)=C1Nc1ccc(Cl)c(C(=O)O)c1` here?
A: inactive

Q: Which outcome does the source give for `NC(=O)c1ccc2c(-c3ccnc(NCCCO)n3)c(-c3ccc(F)cc3)nn2c1` here?
A: inactive

Q: Which outcome does the source give for `CC1(C)CC(n2cnc(-c3ccc(F)cc3)c2-c2ccnc(N)n2)CC(C)(C)N1` here?
A: inactive

Q: Which outcome does the source give for `O=S1CCN(Cc2ccc(-c3ccc4ncnc(Nc5ccc(OCc6ccccc6)c(Cl)c5)c4c3)o2)CC1` here?
A: inactive

Q: Which outcome does the source give for `Cc1ccc(NC(=O)CC2CC2)cc1-c1ccc(C(=O)NCC2CC2)cc1` here?
A: inactive

Q: For `CCN(CC)Cc1ccc(Nc2nccc(-c3cnn4ncccc34)n2)cc1`, which outcome is on record?
A: inactive
